From PubChem BioAssay
FH mod – Identification of activators of human fumarate hydratase by quantitative high-throughput screening. Fumarate hydratase, mitochondrial (Homo sapiens), P07954. FH coupled MDH/diaphorase resazurin fluorescence, 15 min. Potency, µM (top dose mostly 79.9 µM), most hits filed as inhibitors. 0.22% of 54,000 active. AID 1347055, 2019; further: the screen sought activators but most active calls are inhibition curves; nearly all actives have a fitted effect of over 45% in size
NTMT1 inh – Primary qHTS for Inhibitors of N-terminal methyltransferase 1 (NTMT1): MTaseGlo Assay; N-terminal Xaa-Pro-Lys N-methyltransferase 1 (Homo sapiens), Q9BV86; NTMT1 MTase-Glo SAH luminescence, purified enzyme; Potency, µM (titrated, usually from 114 µM), actives largely listed as inhibitors; 2.5% of 59,000 active; AID 1645870, 2021; further: nearly all actives have a fitted effect of over 65% in size
DYRK1A inh-1 – Assay for Inhibitors of Dual-Specificity Tyrosine-(Y)-Phosphorylation Regulated Kinase 1A (Kinase-Glo assay); 80% of 100 active; recombinant DYRK1A, Kinase-Glo ATP depletion luminescence; AID 2705, 2010; shares compounds with NTMT1 inh; Potency, µM (doses to about 76.9 µM), usual class: inhibitors
CLK4 inh-1 – Confirmation Assay for Inhibitors of CDC-like Kinase 4 (Kinase-Glo Assay): SAR round 2; Potency, µM (series often up to 76.9 µM), usual class: inhibitors; shares compounds with NTMT1 inh; recombinant Clk4, Kinase-Glo ATP luminescence, 4.5 h; AID 493204, 2011; 90% of 90 active
Target sequence (Q9HAZ1 whole entry, looked up): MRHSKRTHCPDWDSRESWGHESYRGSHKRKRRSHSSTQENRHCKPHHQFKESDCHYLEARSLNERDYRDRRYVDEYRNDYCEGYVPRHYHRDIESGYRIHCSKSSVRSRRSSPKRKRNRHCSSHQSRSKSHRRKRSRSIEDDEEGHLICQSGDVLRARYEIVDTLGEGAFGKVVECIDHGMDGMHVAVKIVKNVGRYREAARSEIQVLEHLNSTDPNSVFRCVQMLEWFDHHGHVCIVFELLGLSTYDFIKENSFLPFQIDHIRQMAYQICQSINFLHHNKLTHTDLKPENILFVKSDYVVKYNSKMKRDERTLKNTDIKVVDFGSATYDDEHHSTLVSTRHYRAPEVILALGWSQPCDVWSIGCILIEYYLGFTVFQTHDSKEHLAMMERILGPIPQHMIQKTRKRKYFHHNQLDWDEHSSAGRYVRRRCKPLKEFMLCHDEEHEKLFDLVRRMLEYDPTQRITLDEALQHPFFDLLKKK
CLK4 inh-2 – Kinase Inhibition Study on Inhibitors of CDC-like Kinase 4 (Reaction Biology data): SAR round 2; AID 504421, 2011; Potency, µM, actives largely listed as inhibitors; Reaction Biology kinase assay, 10 uM ATP; 100% of 65 active; shares compounds with NTMT1 inh; calls by dose curve
DYRK1A inh-2 – Kinase Inhibition Study on Inhibitors of Dyrk1a (Reaction Biology data); shares compounds with NTMT1 inh; Reaction Biology kinase assay, 10 uM ATP; Potency, µM, usual class: inhibitors; 90% of 65 active;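 active means compounds that showed inhibition of Dyrk1a and received a fitted potency; inactive means compounds that showed no inhibition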
CLK2 inh – Kinase Inhibition Study on Inhibitors of CDC-like Kinase 2 (Reaction Biology data); 90% of 65 active; Potency, µM, hits mostly inhibitors; Reaction Biology kinase assay, 10 uM ATP; shares compounds with NTMT1 inh;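 active means compound that inhibits Clk2 kinase in the dose series, with an IC50 potency reported; inactive means no inhibition seen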
CLK3 inh – Kinase Inhibition Study on Inhibitors of CDC-like Kinase 3 (Reaction Biology data). shares compounds with NTMT1 inh. recombinant CLK3 kinase assay, 10 uM ATP. Potency, µM, usual class: inhibitors. 40% of 65 active. AID 504428, 2011;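 active means compounds that inhibited Clk3 enough in the ten-dose series to give a half-maximal potency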
DYRK1B RBC – Kinase Inhibition Study on Inhibitors of Dyrk1b (Reaction Biology data). shares compounds with NTMT1 inh. Recombinant Dyrk1b kinase assay, 10 uM ATP. Potency, µM, usual class: inhibitors. 80% of 65 active. AID 504429, 2011;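 active means compounds whose dose response shows an inhibitor phenotype against the kinase Dyrk1b; inactive means compounds showing no inhibitor phenotype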
CLK1 inh – Kinase Inhibition Study on Inhibitors of CDC-like Kinase 1 (Reaction Biology data) | shares compounds with NTMT1 inh | recombinant Clk1 kinase assay, 10 uM ATP | Potency, µM, actives largely listed as inhibitors | 90% of 65 active | AID 504430, 2011;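 active means compounds that block the splicing kinase Clk1 enough to give a fitted half-inhibition concentration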
NNMT counter – Counterscreen qHTS for Inhibitors of N-terminal methyltransferase 1 (NTMT1): NNMT MTaseGlo assay; 10% of 120 active; shares compounds with NTMT1 inh; NNMT MTase-Glo luminescence, SAH detection; Potency, µM (series often up to 57.1 µM), most hits filed as inhibitors; AID 1645878, 2021
A number is an active result; - = inactive; ? = inconclusive; . = no result given. Most compounds without a hit are left out; they make up all but 2.6% or so of the library. Unless noted, the call rests on the fitted dose curve; in most records, active means well fitted curve in the direction sought with a large enough effect; inconclusive means small, poorly fitted or top-dose-only effect, or another doubt; inactive means no such curve, though single readings can be large; an effect the other way counts as inactive or inconclusive.

SMILES	FH mod	NTMT1 inh	DYRK1A inh-1	others
c1nc(N2CCC(N3CCCC3)CC2)c2cc(-c3ccc4c(c3)OCO4)ccc2n1	.	?	23.2µM	CLK4 inh-2=9.96;DYRK1A inh-2=-;CLK2 inh=-;CLK3 inh=-;DYRK1B RBC=-;CLK1 inh=15µM
CCN(CCc1cn(C)cn1)c1ncnc2ccc(-c3ccc4c(c3)OCO4)cc12	.	?	2.32µM
N#Cc1ncc(C(=O)OCC(=O)NC2C3CC4CC(C3)CC2C4)cn1 (configuration not stated)	.	-	.
Cc1csc(CNc2ncnc3ccc(-c4ccc5c(ccn5C)c4)cc23)c1	.	-	.
O=C(NCCN1CCCC1)c1cc(-c2ccc(CN3CCOCC3)cc2)nc2ccc(F)cc12	-	-	.	NNMT counter=-
C=C[C@H]1[C@H](O[C@@H]2O[C@H](CO)[C@@H](O)[C@H](O)[C@H]2O)OC=C(C(=O)OC)[C@H]1CCOC(=O)c1cc(O)c(O)c(O)c1	-	-	.
COC1CC(=O)C23C(=O)NC(CC(C)C)C2C(C)C(C)=CC3/C=C(\C)CCCC1O (configuration not stated)	-	-	.
CCCNc1ncnc2ccc(-c3ccc4c(c3)OCO4)cc12	.	.	.	CLK4 inh-1=0.0412µM
CC(C)O[C@@H]1O[C@H](CO)[C@@H](O)[C@H](O)[C@H]1O	-	-	.
Cc1ccc2nc3sc(C(=O)NCCN4CCOCC4)cc3cc2c1	.	-	.
c1nc(NCC2CCOC2)c2cc(-c3ccc4c(c3)OCO4)ccc2n1 (configuration not stated)	-	25.1µM	0.0923µM
Cc1nc(CCNc2ncnc3ccc(-c4ccc5c(c4)OCO5)cc23)cs1	.	-	.	CLK4 inh-1=0.0654µM
CCCN(Cc1cccs1)c1ncnc2ccc(-c3ccc4c(c3)OCO4)cc12	.	?	0.823µM
Cn1cnc(CCNc2ncnc3ccc(-c4ccc5c(c4)OCO5)cc23)c1	.	-	1.46µM
COc1cc(C(=O)OC[C@H]2O[C@H](O[C@@]3(CO)O[C@@H](CO)[C@H](O)[C@H]3O)[C@H](O)[C@@H](O)[C@@H]2O)ccc1O	-	-	.
CC(C)(C)CNc1ncnc2ccc(-c3ccc4c(c3)OCO4)cc12	.	.	0.0091µM
CC(C)c1cc(C(=O)N2CC[C@@H](NC(=O)C3CC3)C2)n[nH]1	-	-	.
